Reference: PubChem BioAssay (Tox21)
Records with an inconclusive call do not appear. Active and inactive are the calls of the source. Unless noted, the call rests on the fitted dose curve.

How the values were obtained:
[1] = Nuclear factor erythroid 2-related factor 2/antioxidant responsive element (Nrf2/ARE) small molecule agonists: luciferase reporter gene qHTS assay in human keratinocytes (AID 1919969); further: nearly all actives have a fitted effect of over 35% in size; further: potency means the concentration at half of the fitted maximal effect
[2] = target: Gonadotropin-releasing hormone receptor (Homo sapiens) (UniProt P30968); experiment: Human gonadotropin-releasing hormone receptor (GnRHR) small molecule agonists, calcium flux assay in GnRHR-HEK293 cells (AID 1920063); further: nearly all actives have a fitted effect of over 35% in size; further: potency means the concentration at half of the fitted maximal effect
How it was run: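 We seeded human GnRHR-expressing HEK293 cells for 18 hours, loaded them with calcium dye for an hour at 37 C, added test compounds, and recorded fluorescence intensity kinetically for three minutes.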

[3] = target: KiSS-1 receptor (Homo sapiens) (UniProt Q969F8); experiment: Human kisspeptin (KISS1R) small molecule agonists, calcium flux assay in KISS1R-HEK293 cells (AID 1920064; active means well fitted activation curve with a large enough effect in the repeat runs)
How it was run: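 Kinetic calcium assay, 1 s sampling over 3 min at Ex/Em 480/540, in HEK293 cells engineered with human KISS1R; compounds delivered in DMSO after 1 h dye loading.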

[4] = G protein-coupled receptor (GPCR) small molecule agonists, calcium flux assay: HEK293 wild type cell line counter screen (AID 1920065)
How it was run: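 Calcium-sensitive dye, loaded 1 h at 37 C into cells cultured 18 h, reports compound-evoked calcium release as fluorescence (Ex/Em 480/540), measured over 3 min. Agonist mode; 15-point titrations, triplicate.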

[5] = p53 small molecule agonists, cell-based qHTS assay with rat liver microsomes (AID 1963578); further: potency means the concentration at half of the fitted maximal effect
How it was run: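 Metabolic activation by rat liver microsomes and NADPH, each 0.5 mg/mL final, added right after compounds to p53RE-bla reporter cells (4,000/well, plated 5 h earlier). 16 h at 37 C, then LiveBLAzer substrate for 2 h at room temperature in the dark; fluorescence read-out.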

[6] = p53 small molecule agonists, cell-based qHTS assay with human liver microsomes: qHTS cell viability counter screen (AID 1963579); further: nearly all actives have a fitted effect of over 45% in size
How it was run: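 Metabolic activation used human liver microsomes and NADPH, both 0.5 mg/mL final, over 16 hours at 37 C on p53RE-bla cells (4,000/well). Cytotoxicity measured by CellTiter-Glo luminescence, 30 min at room temperature.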

[7] = p53 small molecule agonists, cell-based qHTS assay with rat liver microsomes: qHTS cell viability counter screen (AID 1963580); further: nearly all actives have a fitted effect of over 45% in size; further: potency means the concentration at half of the fitted maximal effect
How it was run: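 In HCT-116 cells carrying a p53 response element-bla reporter, compounds were metabolically activated in situ by rat liver microsomes with NADPH over 16 h. Cell ATP content then served as the cytotoxicity measure.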

[8] = p53 small molecule agonists, cell-based qHTS assay: qHTS cell viability counter screen (AID 1963581); further: nearly all actives have a fitted effect of over 45% in size; further: potency means the concentration at half of the fitted maximal effect
How it was run: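 Following 5 h attachment, HCT-116 p53RE-bla cells took up compound for 16 h at 37 C; the reporter was read with B/G FRET substrate (2 h RT), and viability then via CellTiter-Glo ATP luminescence.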

[9] = target: 5-hydroxytryptamine receptor 2A (Homo sapiens) (UniProt P28223); experiment: 5-hydroxytryptamine receptor 2A (HTR2A) small molecule agonists, cell-based qHTS assay (AID 1963587); further: nearly all actives have a fitted effect of over 30% in size; further: potency means the concentration at half of the fitted maximal effect
How it was run: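 HTR2A-CHO cells, plated 18 h at 37 C/5% CO2, dye-loaded 1 h at 37 C; compounds in DMSO added by pin tool (agonist mode). Intracellular calcium flux read as kinetic fluorescence on FDSS over 2 min at 1 s intervals.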

[10] = target: Muscarinic acetylcholine receptor M1 (Homo sapiens) (UniProt P11229); experiment: Cholinergic receptor muscarinic 1 (CHRM1) small molecule antagonists, cell-based qHTS assay (AID 1963588); further: nearly all actives have a fitted effect of over 40% in size
How it was run: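 CHRM1-CHO calcium-flux assay, antagonist mode. Cells were seeded 18 h, dye-loaded 1 h at 37 C and given compound for 5 min at RT, then acetylcholine was added at 50nM. FDSS fluorescence was read 3 min; 15 concentrations, three runs.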

[11] = target: Muscarinic acetylcholine receptor M1 (Homo sapiens) (UniProt P11229); experiment: Cholinergic receptor muscarinic 1 (CHRM1) small molecule agonists, cell-based qHTS assay (AID 1963589); further: nearly all actives have a fitted effect of over 35% in size
How it was run: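 Measures agonist-induced intracellular calcium rise. Stable human CHRM1 CHO line, 1 h dye load at 37 C, compounds from DMSO, kinetic fluorescence read.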

[12] = target: Beta-2 adrenergic receptor (Homo sapiens) (UniProt P07550); experiment: Adrenergic beta2 receptor (ADRB2) small molecule antagonists, cell-based qHTS assay (AID 1963592); further: nearly all actives have a fitted effect of over 50% in size; further: potency means the concentration at half of the fitted maximal effect
How it was run: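 Cells (CHO, stable ADRB2 overexpression) incubated 18-20hr at 37C; compounds added from DMSO; agonist mix (1nM isoproterenol, 100uM IBMX, 25uM Ro-20-1724) added; 0.5hr RT; d2-cAMP and anti-cAMP-cryptate added; 1hr RT; 665/615 nm read.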

[13] = target: Beta-2 adrenergic receptor (Homo sapiens) (UniProt P07550); experiment: Adrenergic beta2 receptor (ADRB2) small molecule agonists, cell-based qHTS assay (AID 1963593); further: potency means the concentration at half of the fitted maximal effect;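 on activation: CHO cells stably overexpressing human ADRB2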
How it was run: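 CHO cells stably over-expressing ADRB2 were plated overnight at 37C, then dosed with compounds plus a stimulation mix containing 100uM IBMX and 25uM Ro-20-1724 for 0.5hr at room temperature. cAMP was measured by HTRF competition, 1hr.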

[14] = target: D(2) dopamine receptor (Homo sapiens) (UniProt P14416); experiment: Dopamine D2 receptor (DRD2) small molecule agonists, cell-based qHTS assay (AID 1963594); further: nearly all actives have a fitted effect of over 35% in size; further: potency means the concentration at half of the fitted maximal effect
How it was run: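 HEK293 cells stably expressing DRD2 were cultured 24 h at 37 C, then given Ro20-1724 (0.1 mM final) and compounds for 10 min at room temperature. NKH477 (200nM) was then added for 30 min. cAMP was read by HTRF.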

[15] = target: D(2) dopamine receptor (Homo sapiens) (UniProt P14416); experiment: Dopamine D2 receptor (DRD2) small molecule antagonists, cell-based qHTS assay (AID 1963595; active means well fitted inhibition curve with a large enough effect in the signal ratio in the repeat runs, with a control signal flat; the % refers to the signal ratio; further: potency means the concentration at half of the fitted maximal effect)
How it was run: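 In this cell-based antagonist screen, compounds act for 10 min at room temperature before a 30 min challenge with 12 nM quinpirole and 200 nM NKH477. cAMP is quantified by HTRF competition in DRD2-HEK293 cells containing 0.1 mM Ro20-1724.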

[16] = target: 5-hydroxytryptamine receptor 2A (Homo sapiens) (UniProt P28223); experiment: 5-hydroxytryptamine receptor 2A (HTR2A) small molecule antagonists, cell-based qHTS assay (AID 1963586); further: nearly all actives have a fitted effect of over 45% in size; further: potency means the concentration at half of the fitted maximal effect
How it was run: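 Antagonist-mode intracellular calcium assay: DOI (4 nM) added after 5 min compound pre-incubation at room temperature to dye-loaded HTR2A-CHO cells. Fluorescence followed for 3 min, sampled every second.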

[17] = cAMP Responsive Elements (CRE) small molecule antagonists, cell-based qHTS assay (AID 1963591; active means well fitted inhibition curve with a large enough effect in the signal ratio in the repeat runs, not every such curve was filed as active; the % refers to the signal ratio)
How it was run: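 HEK293T cells carrying a CRE-driven beta-lactamase reporter receive compound and NKH477 (0.25 uM final) for 3 h. Fluorescence from LiveBLAzer B/G FRET substrate is read after 2 h at room temperature.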

[18] = p53 small molecule agonists, cell-based qHTS assay (AID 1963582; active means well fitted activation curve with a large enough effect in the signal ratio in the repeat runs, not every such curve was filed as active; the % refers to the signal ratio)
How it was run: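 In this cell-based concentration-response screen, a p53 response element drives beta-lactamase; cells received DMSO-borne compounds after 5 h culture and were incubated a further 16 h before FRET substrate development.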

[19] = cAMP Responsive Elements (CRE) small molecule agonists, cell-based qHTS assay (AID 1963590)
How it was run: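 A CRE-responsive beta-lactamase reporter in HEK 293T cells was used. Treatment ran 3 h at 37 C; detection used LiveBLAzer B/G FRET substrate for 2 h at room temperature.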

Measured: Potency

Sequence of Muscarinic acetylcholine receptor M1 (Homo sapiens) (P11229 whole entry, looked up): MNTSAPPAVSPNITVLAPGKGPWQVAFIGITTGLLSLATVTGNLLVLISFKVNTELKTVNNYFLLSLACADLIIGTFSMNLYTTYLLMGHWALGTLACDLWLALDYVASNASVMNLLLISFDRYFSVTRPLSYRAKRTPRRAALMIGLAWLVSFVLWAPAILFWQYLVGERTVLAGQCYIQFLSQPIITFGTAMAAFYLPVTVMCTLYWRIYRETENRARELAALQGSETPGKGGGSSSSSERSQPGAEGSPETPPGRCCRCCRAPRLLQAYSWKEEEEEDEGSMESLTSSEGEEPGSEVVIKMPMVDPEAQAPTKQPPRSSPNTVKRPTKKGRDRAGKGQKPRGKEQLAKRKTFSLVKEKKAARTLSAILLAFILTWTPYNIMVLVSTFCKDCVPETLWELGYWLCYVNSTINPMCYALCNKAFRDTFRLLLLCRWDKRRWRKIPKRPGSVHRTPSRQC
Sequence of Beta-2 adrenergic receptor (Homo sapiens) (P07550 whole entry, looked up): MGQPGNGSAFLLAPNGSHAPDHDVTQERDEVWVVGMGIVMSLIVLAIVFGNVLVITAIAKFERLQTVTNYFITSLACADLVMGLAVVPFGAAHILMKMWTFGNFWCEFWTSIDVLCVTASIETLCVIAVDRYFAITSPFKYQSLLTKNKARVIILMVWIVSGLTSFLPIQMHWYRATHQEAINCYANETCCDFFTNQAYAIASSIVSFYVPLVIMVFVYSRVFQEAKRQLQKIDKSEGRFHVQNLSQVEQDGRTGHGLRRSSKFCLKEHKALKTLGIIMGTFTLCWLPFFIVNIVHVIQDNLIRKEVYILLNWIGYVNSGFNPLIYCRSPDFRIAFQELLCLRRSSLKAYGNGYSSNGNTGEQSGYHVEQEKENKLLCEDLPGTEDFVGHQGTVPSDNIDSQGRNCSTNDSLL
Sequence of Gonadotropin-releasing hormone receptor (Homo sapiens) (P30968 whole entry, looked up): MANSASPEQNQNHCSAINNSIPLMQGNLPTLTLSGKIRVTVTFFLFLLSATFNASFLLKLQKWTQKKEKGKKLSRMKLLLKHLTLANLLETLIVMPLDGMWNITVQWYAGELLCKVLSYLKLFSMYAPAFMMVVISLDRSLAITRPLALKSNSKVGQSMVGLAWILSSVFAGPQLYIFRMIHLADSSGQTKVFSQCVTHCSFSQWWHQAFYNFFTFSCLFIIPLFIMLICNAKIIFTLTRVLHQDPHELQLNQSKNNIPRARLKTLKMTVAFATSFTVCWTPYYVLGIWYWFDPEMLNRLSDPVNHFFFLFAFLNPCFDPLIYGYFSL
Sequence of D(2) dopamine receptor (Homo sapiens) (P14416 whole entry, looked up): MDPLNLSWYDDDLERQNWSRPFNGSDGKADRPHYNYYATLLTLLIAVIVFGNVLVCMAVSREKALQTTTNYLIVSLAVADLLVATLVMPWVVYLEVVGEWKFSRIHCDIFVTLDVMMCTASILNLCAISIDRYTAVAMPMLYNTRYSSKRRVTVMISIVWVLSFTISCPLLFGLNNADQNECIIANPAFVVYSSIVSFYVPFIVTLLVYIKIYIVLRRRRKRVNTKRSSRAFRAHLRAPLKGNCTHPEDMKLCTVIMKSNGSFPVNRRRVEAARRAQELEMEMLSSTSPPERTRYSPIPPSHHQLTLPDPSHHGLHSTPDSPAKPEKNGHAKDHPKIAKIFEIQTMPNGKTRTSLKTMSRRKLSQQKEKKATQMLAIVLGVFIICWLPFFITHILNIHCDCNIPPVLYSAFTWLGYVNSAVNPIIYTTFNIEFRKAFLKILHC
Sequence of KiSS-1 receptor (Homo sapiens) (Q969F8 whole entry, looked up): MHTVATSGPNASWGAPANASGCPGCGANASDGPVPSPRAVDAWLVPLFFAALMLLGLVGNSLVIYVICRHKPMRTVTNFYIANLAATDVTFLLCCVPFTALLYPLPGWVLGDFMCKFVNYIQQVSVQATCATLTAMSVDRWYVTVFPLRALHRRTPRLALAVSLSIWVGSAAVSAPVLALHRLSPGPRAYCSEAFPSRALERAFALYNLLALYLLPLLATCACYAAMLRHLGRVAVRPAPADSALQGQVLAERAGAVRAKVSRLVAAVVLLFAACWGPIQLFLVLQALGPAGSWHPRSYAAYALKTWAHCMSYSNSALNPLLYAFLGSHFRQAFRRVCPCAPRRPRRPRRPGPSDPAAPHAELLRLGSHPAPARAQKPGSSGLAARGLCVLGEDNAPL
Sequence of 5-hydroxytryptamine receptor 2A (Homo sapiens) (P28223 whole entry, looked up): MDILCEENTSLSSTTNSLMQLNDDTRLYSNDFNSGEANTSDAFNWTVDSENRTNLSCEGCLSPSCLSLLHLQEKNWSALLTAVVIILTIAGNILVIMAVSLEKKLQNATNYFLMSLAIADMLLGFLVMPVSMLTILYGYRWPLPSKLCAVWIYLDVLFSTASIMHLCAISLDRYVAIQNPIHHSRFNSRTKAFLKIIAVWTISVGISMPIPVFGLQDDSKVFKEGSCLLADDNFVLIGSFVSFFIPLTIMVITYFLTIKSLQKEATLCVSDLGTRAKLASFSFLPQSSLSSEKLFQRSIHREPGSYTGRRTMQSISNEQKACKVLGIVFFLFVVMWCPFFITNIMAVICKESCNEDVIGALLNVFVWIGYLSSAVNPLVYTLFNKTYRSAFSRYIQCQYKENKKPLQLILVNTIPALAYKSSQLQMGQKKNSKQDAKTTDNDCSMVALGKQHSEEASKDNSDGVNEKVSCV

c1ccc2cc3c(cc2c1)-c1cccc2cccc-3c12
active: [5] 18 µM
not listed: [16] | [17] | [18] | [19]
inactive: all other assays above

CC(C)(O)c1cnn2c(-c3ccc(F)c(-c4c(F)cccc4C#N)c3)cnc2n1
active: [2] 38.9 µM | [9] 54.9 µM
not listed: [5] | [14] | [17] | [18] | [19]
inactive: all other assays above

Cc1ccc([N+](=O)[O-])[c]2c1[O][Hg]2
active: [1] 2.66 µM | [2] 16.9 µM | [7] 15.8 µM | [8] 8.9 µM | [16] 7.29 µM | [9] 23.9 µM | [12] 29.8 µM | [14] 32.2 µM
inactive: [3] | [4] | [5] | [10]

CCNc1nc(Cl)nc(NC(C)(C)C)n1
not listed: [5] | [13] | [18] | [19]
inactive: all other assays above

CCOP(=S)(OCC)SCSP(=S)(OCC)OCC
active: [1] 68.6 µM
not listed: [5] | [9] | [10] | [16] | [19]
inactive: all other assays above

Brc1ccc(Oc2ccc(Br)cc2Br)c(Br)c1
active: [1] 6.12 µM
not listed: [9] | [10] | [19]
inactive: all other assays above

CO/N=C(/C1=NOCCO1)c1ccccc1Oc1ncnc(Oc2ccccc2Cl)c1F
not listed: [8] | [13] | [14] | [16] | [18] | [19]
inactive: all other assays above

CCOc1cc(C(C)(C)C)ccc1C1COC(c2c(F)cccc2F)=N1 (configuration not stated)
not listed: [5] | [13] | [14] | [15] | [17] | [18] | [19]
inactive: all other assays above

CCOP(=S)(Oc1ccc([N+](=O)[O-])cc1)c1ccccc1 (configuration not stated)
not listed: [5] | [10] | [11] | [14] | [15] | [18]
inactive: all other assays above

Brc1cccc(-c2ccccc2)c1
not listed: [5] | [10] | [18]
inactive: all other assays above

COP(=S)(OC)Oc1ccc([N+](=O)[O-])cc1Cl
not listed: [5] | [13]
inactive: all other assays above

CSC(=O)c1c(C(F)F)nc(C(F)(F)F)c(C(=O)SC)c1CC(C)C
active: [1] 24.2 µM
not listed: [10] | [13] | [16] | [18] | [19]
inactive: all other assays above

CNCC(=O)c1ccc(O)c(O)c1
active: [2] 5.35 µM | [13] 0.531 µM | [14] 26.6 µM | [15] 26.6 µM
not listed: [5] | [12] | [19]
inactive: all other assays above

COC(C)(C)CCC[C@H](C)C/C=C/C(C)=C/C(=O)OC(C)C
active: [1] 61.1 µM
not listed: [10] | [17] | [18] | [19]
inactive: all other assays above
